Screening results: PubChem, National Center for Advancing Translational Sciences (NCATS)
Most compounds without a hit are left out; they make up all but 3.3% or so of the library.
USP2a inh: inhibitors of human ubiquitin-specific protease USP2a; O75604; USP2 core, Ub-CHOP2 coupled fluorogenic reporter, 485/531; Potency, µM (series often up to 38.3 µM), usual class: inhibitors; 330,000 tested, 0.01% active; AID 463254
Target sequence (O75604 whole entry, looked up): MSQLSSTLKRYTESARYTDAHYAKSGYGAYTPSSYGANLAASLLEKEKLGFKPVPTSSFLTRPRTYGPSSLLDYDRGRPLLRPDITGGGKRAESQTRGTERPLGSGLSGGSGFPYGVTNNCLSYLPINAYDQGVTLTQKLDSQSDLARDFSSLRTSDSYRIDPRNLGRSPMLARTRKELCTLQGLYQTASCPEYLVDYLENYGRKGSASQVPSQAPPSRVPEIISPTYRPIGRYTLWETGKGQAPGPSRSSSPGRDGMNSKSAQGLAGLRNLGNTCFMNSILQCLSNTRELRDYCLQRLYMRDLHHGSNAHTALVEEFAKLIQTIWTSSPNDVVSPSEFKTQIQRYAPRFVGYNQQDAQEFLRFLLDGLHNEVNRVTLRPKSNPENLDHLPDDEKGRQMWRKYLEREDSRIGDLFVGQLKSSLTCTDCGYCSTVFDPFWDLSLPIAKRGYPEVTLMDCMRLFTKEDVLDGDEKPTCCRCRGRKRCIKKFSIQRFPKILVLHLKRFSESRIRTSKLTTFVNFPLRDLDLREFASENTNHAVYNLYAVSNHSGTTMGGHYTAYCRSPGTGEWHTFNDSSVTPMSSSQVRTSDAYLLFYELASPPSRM
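USP2 core (10nM final) preincubated 30min RT with compound in 20mM Tris-HCl pH 8.0, 2mM CaCl2, 2mM beta-mercaptoethanol, 0.05% CHAPS; 25nM Ub-CHOP2 plus 25nM reporter substrate added, fluorescence (Ex485/Em531) read after 60min.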
PI5P4K alpha inh: PI5P4K alpha (human) kinase inhibition | P48426 | PI5P4Kalpha enzyme, ADP-Glo luminescence, 60 min; stronger effect = lower value | max response, % | 330,000 tested, 1.2% active | AID 652105; active = max response of -50% or lower; inconclusive = between -30% and -50%; inactive = -30% or higher; note: value at the top dose of about 77 µM
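ADP-Glo luminescence end-point after a 60 min room-temperature kinase reaction. PI5P4Kalpha and substrate in HEPES pH 7.4 buffer with EGTA, 0.1% CHAPS and 5% DMSO; ATP at 5 microM final.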
USP1-UAF1 inh: inhibitors of human USP1/UAF1 deubiquitinase; AID 743255; O94782; 390,000 tested, 0.23% active; recombinant USP1/UAF1, Ub-Rhodamine cleavage fluorescence; Potency, µM (series often up to 57.1 µM), most hits filed as inhibitors; note: nearly all actives have a fitted effect of over 60% in size
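Step one: compound is pinned into 1nM USP1/UAF1 in HEPES pH 7.8 buffer with TCEP. Step two: 15 min room-temperature incubation. Step three: Ub-Rho (150nM final) starts cleavage, tracked by fluorescence over six one-minute reads.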
PLK1 PBD inh: inhibitors of human PLK1 polo-box domain binding; Plk1 PBD binding of FITC phosphopeptide, fluorescence polarization; Potency, µM, most hits filed as inhibitors; 360,000 tested, 2.8% active; AID 720504; P53350; note: series mostly up to about 57 µM; nearly all actives have a fitted effect of over 65% in size
WRN inhibitor: WRN helicase (human) inhibition; WRN helicase unwinding, fluorescent forked duplex, kinetic; Potency, µM (top dose mostly 114 µM), hits mostly inhibitors; 360,000 tested, 0.46% active; AID 651768; note: nearly all actives have a fitted effect of over 55% in size
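Fluorescence dequenching readout, ex 525 nm/em 598 nm, kinetic mode: forked duplex DNA (100 nM final) with adjacent fluorophore and quencher unwound by WRN (20 nM final) with 2 mM ATP. Compound preincubation 15 min, room temperature.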
Large screens that a line does not name were inactive. Unless noted, calls come from the whole dose curve; as a rule, active = well fitted curve in the direction sought with a large enough effect; inconclusive = small, poorly fitted or top-dose-only effect, or another doubt; inactive = no such curve, though single readings can be large; an effect the other way counts as inactive or inconclusive.

CC1=C(C(=O)OCc2ccccc2)C(c2ccccc2Cl)NC(=O)N1CCCC(=O)O (stereo unspecified)	PI5P4K alpha inh -73.0
C/C(=N/NS(=O)(=O)c1cc(C)ccc1C)c1ccncc1	PLK1 PBD inh 15µM
O=C(NCCc1ccccc1)c1cnc2sc(N3CCCCCC3)nn2c1=O	none (no result: USP2a inh, PI5P4K alpha inh, PLK1 PBD inh, WRN inhibitor)
COCCn1c(SCC(=O)Nc2cccnc2Cl)nc2cc(Cl)ccc2c1=O	none
Cn1c(=O)cc(SCC(=O)NCCC2=CCCCC2)c2ccc(Cl)cc21	none
COc1ccc(S(=O)(=O)NCc2ccc3c(c2)CCN3C(=O)c2ccc(C)cc2)cc1Cl	none (no result: USP2a inh, PI5P4K alpha inh, PLK1 PBD inh, WRN inhibitor)
CC1=NN(Cc2ccccc2)C(=O)C1	none
COC(=O)C1=C(C)N(CCCC(=O)O)C(=O)NC1c1ccccc1OS(=O)(=O)c1ccccc1[N+](=O)[O-] (stereo unspecified)	PI5P4K alpha inh -83.9 (no result: USP2a inh)
COc1ccc(C)cc1-n1cnc2cc(C(=O)NC3CCCCCC3)ccc21	none (no result: USP2a inh, PI5P4K alpha inh, PLK1 PBD inh, WRN inhibitor)
Cc1ccc(NC(=S)NCc2ccc3c(c2)cc(C)n3C)c(C)c1	PLK1 PBD inh 19µM
O=C(CCS(=O)(=O)c1nc(-c2cccs2)cc(C(F)(F)F)n1)Nc1ccc(OC(F)(F)F)cc1	USP1-UAF1 inh 14.1µM (no result: USP2a inh, PI5P4K alpha inh, PLK1 PBD inh, WRN inhibitor)
CC1=NN(Cc2ccccc2)C(=O)C1C(c1ccncc1)C(C#N)C#N (stereo unspecified)	PLK1 PBD inh inconclusive
CCC(=O)Nc1ccc2nc(C3CC3)n(Cc3ccc(C(C)(C)C)cc3)c(=O)c2c1	PLK1 PBD inh 12µM
COc1cccc(CNC(=O)CSc2ncc(S(=O)(=O)c3ccc(C)c(Cl)c3)c(=O)[nH]2)c1	none (no result: USP2a inh, PI5P4K alpha inh, PLK1 PBD inh, WRN inhibitor)
O=C(c1ccc(Cl)cc1)[C@@H]1[C@@H]2C(=O)N(c3cccc4ccccc34)C(=O)[C@@H]2C2c3ccccc3C=NN21 (stereo partly specified)	PLK1 PBD inh 23.8µM
CC1(C)Cc2[nH]c(=S)c(C#N)cc2CO1	PI5P4K alpha inh -87.7, PLK1 PBD inh 16.8µM
Cc1cccc(C)c1OCC1CNC(=O)O1 (stereo unspecified)	PLK1 PBD inh 26.7µM
CC(OC(=O)CC1Sc2ccccc2NC1=O)C(=O)N(C)Cc1ccccc1 (stereo unspecified)	PLK1 PBD inh 18.9µM (no result: USP2a inh)
CC1=NN(c2ccc(Cl)cc2)C(=O)C1	none
O=C(Cn1cnc2ccccc2c1=O)OCC(=O)c1ccc2c(c1)OCCO2	PLK1 PBD inh 29.9µM
CCn1c(SCc2nc3sc(C(=O)O)c(C)c3c(=O)[nH]2)nnc1-c1ccc(Cl)cc1	PI5P4K alpha inh -55.8
Nc1c(C(=O)NCC2CCCO2)sc2nc3c(c(-c4ccco4)c12)CC/C3=C\c1ccco1 (stereo unspecified)	USP2a inh inconclusive, PI5P4K alpha inh -100.4, USP1-UAF1 inh 28.2µM, PLK1 PBD inh inconclusive, WRN inhibitor 2.82µM
NC(=S)N/N=C/c1coc2ccc(O)cc2c1=O	PI5P4K alpha inh -72
CC(=O)N1N=C2/C(=C/c3ccccc3)CCCC2C1c1ccccc1 (stereo unspecified)	PLK1 PBD inh 26.7µM
COc1ccc(Nc2oc(/C=C/c3cc(OC)c(OC)c(OC)c3)nc2C#N)cc1	none (no result: USP2a inh, PI5P4K alpha inh, PLK1 PBD inh, WRN inhibitor)
CC1=C(C(=O)OCc2ccccc2)C(c2ccc3ccccc3c2)NC(=O)N1CCCC(=O)O (stereo unspecified)	PI5P4K alpha inh -101.3, USP1-UAF1 inh inconclusive
O=C(Nc1ccccc1Cl)c1ccccc1	WRN inhibitor inconclusive
O=[N+]([O-])c1cc2oc3c(c2c(C=NCc2ccccc2)c1O)CCCC3	PI5P4K alpha inh -50.4
C=C(C)C(=O)N1CC2(CC(c3cccc(NC(=O)/C=C\C=C/C)c3)=NO2)C[C@H]1C(N)=O (stereo partly specified)	PLK1 PBD inh 23.8µM, WRN inhibitor inconclusive
CN(C)CCn1c2c(c(SCC(=O)Nc3ccc(F)cc3F)nc1=O)CCC2	none (no result: USP2a inh, PI5P4K alpha inh, PLK1 PBD inh, WRN inhibitor)
CCOc1ccc(NC(=O)CC2C(=O)N(c3ccccc3)C(=O)N2Cc2ccc3c(c2)OCO3)cc1 (stereo unspecified)	none (no result: USP2a inh, PI5P4K alpha inh, PLK1 PBD inh, WRN inhibitor)
CC1=NNC(=O)C1C(c1cccc(O)c1)C(C#N)C#N (stereo unspecified)	none
CC(C)(C)S(=O)(=O)/C(C#N)=C/c1sccc1C1OCCO1	PLK1 PBD inh 21.2µM
COC(=O)C1(CO)NC(c2cccs2)C2C(=O)N(c3ccccc3)C(=O)C21 (stereo unspecified)	PLK1 PBD inh 26.7µM
Cc1nncn1-c1ccc(C(=O)Nc2cc(F)ccc2F)cc1	none (no result: USP2a inh, PI5P4K alpha inh, PLK1 PBD inh, WRN inhibitor)
COc1ccccc1N=c1oc2cc(O)ccc2cc1C(=O)NCC1CCCO1 (stereo unspecified)	none (no result: PI5P4K alpha inh)
